# Test results: PubChem BioAssay AID1159580 (chemical genetic matrix, 2015)
# Screen size: about 5,500 compounds; about 2,000 (36%) were called active. Not shown: some 18% with an inconclusive outcome. The list shows a part of the results. Unmarked numbers belong to inactive results. Rule as the data show it: active = normalized growth mostly below about 0.91 (no sharp cut-off); inconclusive = no clear call, values can overlap the other calls; inactive = mostly above about 0.92.
# Experiment: chemical genetic growth profiling, strain panel (AID 1159580);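 also: tested at 20 µM; growth read once vehicle control cultures reached saturation at 30 °C; 1 = growth at the plate median or of vehicle wells; lower values mean less growth of the strain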
# Settings: S. cerevisiae deletion strains, growth OD
structure (smiles),measurement,setting,value
C/C(=N/NC(=S)NCC(C)(C)C)c1cc(F)cc(Cl)c1O,normalized growth,"locus YAR019C, strain CDC15, active compounds read low",0.963
same,normalized growth,"locus YBL105C, strain PKC1, active compounds read low",0.961
same,normalized growth,"locus YBR135W, strain CKS1, active compounds read low",0.956
same,normalized growth,"locus YBR136W, strain MEC1, active compounds read low",0.959
same,normalized growth,"locus YBR160W, strain CDC28, active compounds read low",0.97
same,normalized growth,"locus YDL017W, strain CDC7, active compounds read low",0.953
same,normalized growth,"locus YDL028C, strain MPS1, active compounds read low",0.959
same,normalized growth,"locus YDL101C, strain DUN1, active compounds read low",0.967
same,normalized growth,"locus YDL108W, strain KIN28, active compounds read low",0.972
same,normalized growth,"locus YDL132W, strain cdc53, active compounds read low",0.98
same,normalized growth,"locus YDL214C, strain PRR2, active compounds read low",0.942
same,normalized growth,"locus YDR052C, strain DBF4, active compounds read low",0.971
same,normalized growth,"locus YDR054C, strain cdc34, active compounds read low",0.976
same,normalized growth,"locus YDR226W, strain ADK1, active compounds read low",0.965
same,normalized growth,"locus YDR477W, strain SNF1, active compounds read low",0.928
same,normalized growth,"locus YER123W, strain YCK3, active compounds read low",0.928
same,normalized growth,"locus YER133W, strain GLC7, active compounds read low",0.955
same,normalized growth,"locus YFL009W, strain cdc4, active compounds read low",0.966
same,normalized growth,"locus YFL029C, strain CAK1, active compounds read low",0.953
same,normalized growth,"locus YFR003C, strain YPI1, active compounds read low",0.963
same,normalized growth,"locus YFR019W, strain FAB1, active compounds read low",0.992
same,normalized growth,"locus YFR028C, strain CDC14, active compounds read low",0.961
same,normalized growth,"locus YGR040W, strain KSS1, active compounds read low",0.922
same,normalized growth,"locus YGR052W, strain FMP48, active compounds read low",0.938
same,normalized growth,"locus YGR092W, strain DBF2, active compounds read low",0.716
same,normalized growth,"locus YHR030C, strain SLT2, active compounds read low",0.681 (active)
same,normalized growth,"locus YHR079C, strain IRE1, active compounds read low",0.784
same,normalized growth,"locus YHR082C, strain KSP1, active compounds read low",0.964
same,normalized growth,"locus YHR205W, strain SCH9, active compounds read low",0.941
same,normalized growth,"locus YIL147C, strain SLN1, active compounds read low",0.963
same,normalized growth,"locus YJL095W, strain BCK1, active compounds read low",0.852
same,normalized growth,"locus YJL128C, strain PBS2, active compounds read low",0.952
same,normalized growth,"locus YJL157C, strain FAR1, active compounds read low",0.936
same,normalized growth,"locus YJR016C, strain ILV3, active compounds read low",0.961
same,normalized growth,"locus YJR066W, strain TOR1 (second series), active compounds read low",0.868
same,normalized growth,"locus YJR066W, strain TOR1, active compounds read low",0.894
same,normalized growth,"locus YKL048C, strain ELM1, active compounds read low",0.946
same,normalized growth,"locus YKL067W, strain YNK1, active compounds read low",0.962
same,normalized growth,"locus YKL101W, strain HSL1, active compounds read low",0.923
same,normalized growth,"locus YKL193C, strain SDS22, active compounds read low",0.966
same,normalized growth,"locus YKL203C, strain TOR2, active compounds read low",0.94
same,normalized growth,"locus YLR113W, strain HOG1, active compounds read low",0.735 (active)
same,normalized growth,"locus YLR133W, strain CKI1, active compounds read low",0.884
same,normalized growth,"locus YLR403W, strain SFP1, active compounds read low",0.837
same,normalized growth,"locus YML070W, strain DAK1, active compounds read low",0.941
same,normalized growth,"locus YMR001C, strain CDC5, active compounds read low",0.961
same,normalized growth,"locus YMR205C, strain PFK2 (second series), active compounds read low",0.939
same,normalized growth,"locus YMR277W, strain FCP1, active compounds read low",0.96
same,normalized growth,"locus YNL006W, strain LST8, active compounds read low",0.972
same,normalized growth,"locus YNL020C, strain ARK1, active compounds read low",0.837
same,normalized growth,"locus YNL161W, strain CBK1, active compounds read low",0.956
same,normalized growth,"locus YNL183C, strain NPR1, active compounds read low",0.947
same,normalized growth,"locus YNL207W, strain RIO2, active compounds read low",0.962
same,normalized growth,"locus YNL222W, strain SSU72, active compounds read low",0.959
same,normalized growth,"locus YNL307C, strain MCK1 (second series), active compounds read low",0.883
same,normalized growth,"locus YOL078W, strain AVO1, active compounds read low",0.974
same,normalized growth,"locus YOL136C, strain PFK27, active compounds read low",0.948
same,normalized growth,"locus YOR061W, strain CKA2, active compounds read low",0.869
same,normalized growth,"locus YOR119C, strain RIO1, active compounds read low",0.984
same,normalized growth,"locus YOR231W, strain MKK1, active compounds read low",0.837
same,normalized growth,"locus YOR329C, strain SCD5, active compounds read low",0.964
same,normalized growth,"locus YPL031C, strain PHO85, active compounds read low",0.915
same,normalized growth,"locus YPL153C, strain RAD53, active compounds read low",0.913
same,normalized growth,"locus YPL204W, strain HRR25, active compounds read low",0.92
same,normalized growth,"locus YPL209C, strain IPL1, active compounds read low",0.959
same,normalized growth,"locus YPL256C, strain CLN2, active compounds read low",0.782 (active)
same,normalized growth,"locus YPR025C, strain CCL1, active compounds read low",0.965
same,normalized growth,"locus YPR106W, strain ISR1, active compounds read low",0.989
same,normalized growth,"locus YPR111W, strain DBF20, active compounds read low",0.968
same,normalized growth,"strain NNK1, active compounds read low",0.973
same,normalized growth,"strain TSCII, active compounds read low",0.956
